# Assay results taken from PubChem BioAssay (NCATS).
# Values joined by “and” are separate entries in the source; they are usually repeats but may differ in a detail not shown here. Equal values may be shown once. Inconclusive results are not listed. A call without a number means that no potency is given here. Values without a mark were called inactive. Active and inactive are the calls of the source. The call rests on the fitted dose curve; in most records, active means well fitted inhibition curve with a large enough effect; inconclusive means small, poorly fitted or top-dose-only effect; inactive means flat fitted curve, though single readings scatter.
# Assays:
# GB4 = test: qHTS profiling for inhibitors of Plasmodium falciparum proliferation (AID 504749); conditions: P. falciparum in erythrocytes, SYBR Green DNA, 72 h; series mostly up to 28.7 µM
# Method in brief: (§1)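 Quantitative HTS: compounds pinned into medium, infected erythrocytes added (0.3% parasitemia, 2.5% hematocrit), 72 h culture at 37 C under 5% CO2. Saponin/Triton lysis with SYBR Green I, overnight RT, then fluorescence read.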
# HB3 = test: as above; conditions: P. falciparum in erythrocytes, SYBR Green DNA, 72 h; series mostly up to 28.7 µM
# Method in brief: as §1
# ICS = test: as above; conditions: P. falciparum in erythrocytes, SYBR Green DNA, 72 h; series mostly up to 28.7 µM
# Method in brief: as §1
# JCK = test: as above; conditions: P. falciparum in erythrocytes, SYBR Green DNA, 72 h; series mostly up to 28.7 µM
# Method in brief: as §1
# N140 = test: as above; conditions: P. falciparum in erythrocytes, SYBR Green DNA, 72 h; series mostly up to 28.7 µM
# Method in brief: as §1
# P93_24 = test: as above; conditions: P. falciparum in erythrocytes, SYBR Green DNA, 72 h; series mostly up to 28.7 µM
# Method in brief: as §1
# P94_40 = test: as above; conditions: P. falciparum in erythrocytes, SYBR Green DNA, 72 h; series mostly up to 28.7 µM
# Method in brief: as §1
# PAD = test: as above; conditions: P. falciparum in erythrocytes, SYBR Green DNA, 72 h; series mostly up to 28.7 µM
# Method in brief: as §1
# PC15 = test: as above; conditions: P. falciparum in erythrocytes, SYBR Green DNA, 72 h; series mostly up to 28.7 µM
# Method in brief: as §1
# PC26 = test: as above; conditions: P. falciparum in erythrocytes, SYBR Green DNA, 72 h; series mostly up to 28.7 µM
# Method in brief: as §1
# PC49 = test: as above; conditions: P. falciparum in erythrocytes, SYBR Green DNA, 72 h; series mostly up to 28.7 µM
# Method in brief: as §1
# SC27B = test: as above; conditions: P. falciparum in erythrocytes, SYBR Green DNA, 72 h; series mostly up to 28.7 µM
# Method in brief: as §1
# TAB109 = test: as above; conditions: P. falciparum in erythrocytes, SYBR Green DNA, 72 h; series mostly up to 28.7 µM
# Method in brief: as §1
# TAB113 = test: as above; conditions: P. falciparum in erythrocytes, SYBR Green DNA, 72 h; series mostly up to 28.7 µM
# Method in brief: as §1
# TAB165 = test: as above; conditions: P. falciparum in erythrocytes, SYBR Green DNA, 72 h; series mostly up to 28.7 µM
# Method in brief: as §1
# W2 = test: as above; conditions: P. falciparum in erythrocytes, SYBR Green DNA, 72 h; series mostly up to 28.7 µM
# Method in brief: as §1
# CRL-7250 = normal cell line; test: Cytotoxic Profiling of Annotated Libraries Using Quantitative High-Throughput Screening (AID 1296008); conditions: Five cell lines viability, CellTiter-Glo ATP luminescence, 48-72 h; max response: stronger effect = lower value; further: potency means the concentration at half of the fitted maximal effect
# Method in brief: (§2)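 Compounds were pin-transferred onto cells and incubated 48 or 72 hr at 37 degree Celsius, 95% humidity. CellTiter-Glo was added, plates sat 10 min at room temperature, then ATP-coupled luminescence was imaged as the viability read-out.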
# HEK293 = test: as above; conditions: Five cell lines viability, CellTiter-Glo ATP luminescence, 48-72 h; max response: stronger effect = lower value
# Method in brief: as §2
# HaCat = test: as above; conditions: Five cell lines viability, CellTiter-Glo ATP luminescence, 48-72 h; max response: stronger effect = lower value
# Method in brief: as §2
# KB-3-1 = test: as above; conditions: Five cell lines viability, CellTiter-Glo ATP luminescence, 48-72 h; max response: stronger effect = lower value
# Method in brief: as §2
# Further: nearly all actives have a fitted effect of over 60% in size.
compound,measurement,setting,value
O=C1NCC2(CCN(CCc3ccccc3)CC2)O1,Potency,GB4,inactive
same,Potency,HB3,inactive
same,Potency,ICS,inactive
same,outcome,JCK,inactive
same,Potency,N140,inactive
same,outcome,P93_24,inactive
same,Potency,P94_40,inactive
same,outcome,PAD,inactive
same,outcome,PC15,inactive
same,Potency,PC26,inactive
same,outcome,PC49,inactive
same,Potency,SC27B,inactive
same,outcome,TAB109,inactive
same,Potency,TAB113,inactive
same,Potency,TAB165,inactive
same,Potency,W2,inactive
same,outcome,CRL-7250,inactive
same,outcome,HEK293,inactive
same,outcome,HaCat,inactive
same,max response,KB-3-1,9.9%
COc1cc(NC(=O)c2ccc(-c3ccc(Cl)cc3)o2)cc(OC)c1,outcome,CRL-7250,inactive
same,max response,HEK293,2.11%
same,outcome,HaCat,inactive
same,max response,KB-3-1,5.65%
O=C(O)C(O)Cc1ccc(O)c(O)c1 (stereo unspecified),max response,CRL-7250,-24.8%
same,outcome,HEK293,inactive
same,max response,HaCat,-1.88%
same,max response,KB-3-1,5.06%
NCCS,Potency,GB4,inactive
same,Potency,HB3,inactive
same,Potency,ICS,inactive
same,outcome,JCK,inactive
same,Potency,N140,inactive
same,outcome,P93_24,inactive
same,Potency,P94_40,inactive
same,outcome,PAD,inactive
same,outcome,PC15,inactive
same,Potency,PC26,inactive
same,outcome,PC49,inactive
same,Potency,SC27B,inactive
same,outcome,TAB109,inactive
same,Potency,TAB113,inactive
same,Potency,TAB165,inactive
same,Potency,W2,inactive
same,max response,CRL-7250,-9.34%
same,outcome,HEK293,inactive
same,outcome,HaCat,inactive
same,max response,KB-3-1,-0.944% and -2.01%
O=C1NC(=O)C(c2ccccc2)(c2ccccc2)N1,Potency,GB4,inactive
same,Potency,HB3,inactive
same,Potency,ICS,inactive
same,outcome,JCK,inactive
same,Potency,N140,inactive
same,outcome,P93_24,inactive
same,Potency,P94_40,inactive
same,outcome,PAD,inactive
same,outcome,PC15,inactive
same,Potency,PC26,inactive
same,outcome,PC49,inactive
same,Potency,SC27B,inactive
same,outcome,TAB109,inactive
same,Potency,TAB113,inactive
same,Potency,TAB165,inactive
same,Potency,W2,inactive
same,outcome,CRL-7250,inactive
same,max response,HEK293,-11.5%
same,max response,HaCat,-5.29%
same,max response,KB-3-1,7.95%
O=c1c(O)c(-c2ccc(O)cc2)oc2cc(O)cc(O)c12,outcome,CRL-7250,inactive
same,outcome,HEK293,inactive
same,max response,HaCat,-4.55%
same,outcome,KB-3-1,inactive
O=c1cc(N2CCOCC2)oc2c(-c3cccc4c3sc3ccccc34)cccc12,max response,CRL-7250,-14.3%
same,Potency,HEK293,2.96 µM (active)
same,max response,HaCat,-6.51%
same,outcome,KB-3-1,inactive
Cc1ccc(Nc2cc(-c3cccc(N4C(=O)c5ccccc5C4=O)c3)ncn2)cc1NS(C)(=O)=O,outcome,CRL-7250,inactive
same,max response,HEK293,-21.5%
same,outcome,HaCat,inactive
same,max response,KB-3-1,6.32%
same,outcome,KB-3-1,inactive
OC[C@H]1O[C@@H](n2cnc3c2NC=NC[C@@H]3O)C[C@H]1O,max response,CRL-7250,2.48%
same,outcome,HEK293,inactive
same,max response,HaCat,1.63%
same,max response,KB-3-1,-3.46%
O=C(O)c1ccccc1C(=O)Nc1ccc(-c2ccccc2)cc1,max response,CRL-7250,4.68%
same,max response,HEK293,-10.6%
same,outcome,HaCat,inactive
same,max response,KB-3-1,9.98%
same,outcome,KB-3-1,inactive
Cc1cnc(C(=O)O)c[n+]1[O-],Potency,GB4,inactive
same,Potency,HB3,inactive
same,Potency,ICS,inactive
same,outcome,JCK,inactive
same,Potency,N140,inactive
same,outcome,P93_24,inactive
same,Potency,P94_40,inactive
same,outcome,PAD,inactive
same,outcome,PC15,inactive
same,Potency,PC26,inactive
same,outcome,PC49,inactive
same,Potency,SC27B,inactive
same,outcome,TAB109,inactive
same,Potency,TAB113,inactive
same,Potency,TAB165,inactive
same,Potency,W2,inactive
same,max response,CRL-7250,4.3%
same,outcome,HEK293,inactive
same,outcome,HaCat,inactive
same,max response,KB-3-1,1.54% and 2.87% and -1.62%
same,outcome,KB-3-1,inactive
O=C(NCc1ccccc1)c1csc(Nc2ccncn2)n1,Potency,CRL-7250,11.8 µM (active)
same,Potency,HEK293,5.26 µM (active)
same,outcome,HaCat,inactive
same,max response,KB-3-1,3.38% and -16.6%
CN(C)c1cc(NC(=O)CNC(C)(C)C)c(O)c2c1C[C@@H]1C[C@H]3[C@H](N(C)C)C(=O)C(C(N)=O)=C(O)[C@@]3(O)C(=O)C1=C2O,max response,CRL-7250,-28.8%
same,max response,HEK293,4.51%
same,max response,HaCat,1.33%
same,max response,KB-3-1,-10.5%
O=C(OCC#CCSc1nnc(-c2cccc3ccccc23)o1)c1cc2ccccc2s1,max response,CRL-7250,3.01%
same,outcome,HEK293,inactive
same,max response,HaCat,-10.9%
same,max response,KB-3-1,-5.32%
CC1(C)CCC(CN2CCN(c3ccc(C(=O)NS(=O)(=O)c4ccc(NCC5CCOCC5)c([N+](=O)[O-])c4)c(Oc4cnc5[nH]ccc5c4)c3)CC2)=C(c2ccc(Cl)cc2)C1,max response,CRL-7250,-2.21% and -9.69%
same,max response,HEK293,-5.37% and -6.15%
same,max response,HaCat,-24.1% and -27.2%
same,max response,KB-3-1,0.966%
O=C(Nc1c(Cl)cncc1Cl)c1ccc(OC(F)F)c(OCC2CC2)c1,max response,CRL-7250,-6.52%
same,max response,HEK293,0.493%
same,outcome,HaCat,inactive
same,outcome,KB-3-1,inactive
COc1cccc([C@@H](C)NCCCc2ccccc2Cl)c1,outcome,CRL-7250,inactive
same,max response,HEK293,1.17%
same,outcome,HaCat,inactive
same,outcome,KB-3-1,inactive
CC=C(C)C(=O)O[C@H]1C(C)=C[C@]23C(=O)[C@@H](C=C(CO)[C@@H](O)[C@]12O)[C@H]1[C@@H](C[C@H]3C)C1(C)C,max response,CRL-7250,2.46%
same,Potency,HEK293,26.4 µM (active)
same,outcome,HaCat,inactive
same,max response,KB-3-1,-20.1%
COc1ccc2cccc(CCNC(C)=O)c2c1,max response,CRL-7250,-2.32%
same,max response,HEK293,4.38%
same,max response,HaCat,-1.39%
same,max response,KB-3-1,2.52%
C=C1C(=O)OC(CCCCCCCC)C1C(=O)O (stereo unspecified),outcome,CRL-7250,inactive
same,outcome,HEK293,inactive
same,outcome,HaCat,inactive
same,max response,KB-3-1,-17.3%
C[N+](C)(C)CCCCCC[N+](C)(C)C,Potency,GB4,inactive
same,Potency,HB3,inactive
same,Potency,ICS,inactive
same,outcome,JCK,inactive
same,Potency,N140,inactive
same,outcome,P93_24,inactive
same,Potency,P94_40,inactive
same,outcome,PAD,inactive
same,outcome,PC15,inactive
same,Potency,PC26,inactive
same,outcome,PC49,inactive
same,Potency,SC27B,inactive
same,outcome,TAB109,inactive
same,Potency,TAB113,inactive
same,Potency,TAB165,inactive
same,Potency,W2,inactive
same,max response,CRL-7250,-5.15%
same,outcome,HEK293,inactive
same,max response,HaCat,2.98%
same,max response,KB-3-1,21.4%
CC(C)n1nc(-c2ccc3oc(N)nc3c2)c2c(N)ncnc21,Potency,CRL-7250,1 nM (active) and 58 nM (active)
same,Potency,HEK293,1.7 nM (active) and 82 nM (active)
same,Potency,HaCat,3.26 µM (active)
same,Potency,KB-3-1,7.4 nM (active) and 116 nM (active)
